Assay results from the supplement of paper PMC11417369.
± gives the standard deviation of the averaged measurements. In all, about 25,000 sequences were measured (“ln(normalized median fluorescence intensity)”: median about 7.9, highest 2% from about 11 on). Only a selection was taken, and the highest values are over-represented in it overall.

test system: PfAP2-I AP2 domain 3 (GST-tagged); test: gcPBM binding intensity (ln(normalized median fluorescence intensity)); higher = stronger DNA binding
Procedure, shortened: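 GST-tagged P. falciparum DNA-binding domains, expressed in E. coli (about 25 μg on average), were applied for 1 h to an Agilent 4 × 180k array of primer-extended double-stranded 36-bp intergenic genomic probes plus negative controls. The binding buffer was 1× PBS with 1% milk, 0.2 mg/ml BSA, 0.5% salmon testes DNA and 0.03% Triton X-100. Bound protein was detected with Alexa488 anti-GST antibody and scanned at 488 nm. Binding intensity is the highest Masliner-normalised natural-log median intensity across replicate spots of either probe orientation.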

| Sequence | gcPBM binding intensity (ln) |
| --- | --- |
| ATAAATAAAAATACATGAACAGGTCAGGTTATTTTT [CACACA_negctrl_site1007] | 7.29 ± 0.61 |
| TTCTTTATATACAAACCAAAATATTATGTATAATAA [CACACA_negctrl_site15] | 7.62 ± 0.33 |
| CCATATCTTTTTTGCACACACTACAATAAAACAAAA [CACACA_site4995] | 9.95 ± 0.2 |
| ATACGTGGGCAAAAAGTGCATATAATCAAAAAAAAA [GTGCAC_site9961] | 10.4 ± 0.11 |
| TTGTTTTCTTTTTCTTTTCTTTTTCTTTTTTCTTTT [GTGCAC_negctrl_site629] | 7.55 ± 0.73 |
| AAAAAAAAAAAAAAAACACACAAACAAATGAATAAA [CACACA_site5769] | 8.76 ± 0.66 |
| AAGACTCTTTGTCCTTGTACATATATTTTTATGTTT [XGTACX_site3711] | 7.76 ± 0.59 |
| AGGATACACGGACACACACACATATAGATTTATATA [CACACA_site6552] | 8.14 ± 0.2 |
| TCTACAATTATAATTACACACTATAAAAAAGAAAGA [CACACA_site2984] | 7.96 ± 0.35 |
| AAATATATATATAGTTGTACATATATCGTATATATT [XGTACX_site7867] | 7.57 ± 0.45 |
| ATTATATATATGTGCACACAAAAGATATATATATAT [CACACA_site5205] | 10.2 ± 0.13 |
| ATATATATATATAAAGTGCAAAAATGAAAGTAAGAC [GTGCAC_site9850] | 10.4 ± 0.21 |
| GTATAGAGAAAAAACTGTACTTTATATAAATATTTA [XGTACX_site3972] | 7.53 ± 0.3 |
| ATAAATAAGATACGTACACACATATACAAAATATAC [CACACA_site3661] | 8.14 ± 0.26 |
| TTTAACTTTTATATAACACACATATTGTAATTATGT [CACACA_site6486] | 7.92 ± 0.33 |
| TTTAGTGAGTTTGTTGTGCACTGAAAAAATTACAAT | 11.1 ± 0.18 |
| TTTTATTTTTTTAAATGTACACATATTAATGTAAGG [XGTACX_site319] | 7.92 ± 0.3 |
| TATATTATATATATACTGCACTGTTTTACAAAATTA | 10.8 ± 0.57 |
| TTTTTTGCTAAGTGTACACAAATGTTTATTAATTTA [CACACA_site5859] | 8.42 ± 0.27 |
| ATAATAAATACACTAGTGCAAAATAATATATGTACT [GTGCAC_site9707] | 10.4 ± 0.22 |
| ATGGATTATACGTGCACACATATATACCAATAAATA [CACACA_site4524] | 11.2 ± 0.22 |
| AATATTATTATTATTACACACACAATTATATTTACC [CACACA_site8061] | 7.93 ± 0.38 |
| TAAATATATTTCATGACATGCAACTTGTTTTTTTGT [TGCATGCA_site456] | 7.63 ± 0.7 |

| Sequence | gcPBM binding intensity (ln) |
| --- | --- |
| ATAAATTATATTCAAGTGCATGTAACTTATTATTAT | 8.29 ± 0.32 |
| ACCAATAATATACATACACACATAAAGGTTTATATA [CACACA_site315] | 7.95 ± 0.44 |
| AATAAAGAAGAAGAAAGTACACATTTCACAAAGGGG [XGTACX_site1308] | 8.23 ± 0.21 |
| TATGTAATAAAATATACACACAATATACTTATATAT [CACACA_site3682] | 7.53 ± 0.55 |
| AAAATCTAATATAATGCACACATAAAAAAAAATCAA [CACACA_site9211] | 10.9 ± 0.59 |
| ATGAAATATGCACAGTGTACTTTTATGAGGAACATA [XGTACX_site426] | 9.045 ± 0.064 |
| TAAATCAAAATAATTTAACACACAATTTTAATACTG [CACACA_site8744] | 7.34 ± 0.54 |
| TTTTTTATTCATGTAACACACATTTAATTATGAATT [CACACA_site2706] | 7.98 ± 0.58 |
| TTTTATTAAAACCACGCATGCAGAGGAAACGGTGAG [TGCATGCA_site1029] | 8.45 ± 0.64 |
| TATCAAAGTAGAAGAGATCGATGTCATATTGTGATG [GTGCAC_negctrl_site42] | 7.73 ± 0.75 |
| GCCCCCAAATTATGTGTGCACTTTATATTCCTGAGA [GTGCAC_site9474] | 10.4 ± 0.23 |
| ATGTTCTTTAAAACCACACACCCCCCAACCCCCCTC [CACACA_site2373] | 10.6 ± 0.36 |
| TAAAAATTCAATTGCACACGCACATATTTTAATAAG [CACACA_site2014] | 8.8 ± 0.057 |
| AAATATAATAATACATTGCACATATATTATATATAT [TGCATGCA_negctrl_site611] | 8.53 ± 0.64 |
| TTTTTTTGTTAAAAGGTGCTAATATATATAAGTGCT | 10.1 ± 0.45 |
| TCTCCACCTCTCTTGGTGCGTTATACCCTCGAGGCT | 11.3 ± 0.54 |
| TTCTATATATTATATGCATGTAAAACATATTAAAAT [TGCATGCA_site662] | 7.93 ± 0.61 |
| ATTAAATTAAAATAATGTACTTAATACTTTTGCTTA [XGTACX_site8404] | 7.39 ± 0.39 |
| AAAAAAAAAAAAAAAGTGCATTAATAAATTTTAATA | 11.5 ± 0.61 |
| TAATAAAAAAAGTGCACACACATAATATATATATAT [CACACA_site3340] | 9.93 ± 0.37 |
| AATTTAATATAATGCACACATAAAAAAAAATTCAAA [CACACA_site2062] | 11 ± 0.79 |
| ATATAAAATACATGGGTGCAATATATTAAACAAATA [GTGCAC_site9421] | 11.2 ± 0.48 |
| GGAGAATAGTGGAAAACACACACGTTTGAGATATGG [CACACA_site1168] | 7.92 ± 0.91 |

| Sequence | gcPBM binding intensity (ln) |
| --- | --- |
| AATAAATATAGGAATACACACAATATAAATGTATTG [CACACA_site3366] | 7.5 ± 0.62 |
| ATTCAATATATATACACACACACTTTTAATAATTAA [CACACA_site3770] | 8.1 ± 0.43 |
| TAGAACAAATAAAACACACACATATATATATATATG [CACACA_site2768] | 8.06 ± 0.41 |
| TATATAAATTTAATAACACACATATAAAAATGAATT [CACACA_site2366] | 7.61 ± 0.55 |
| TTTATTTTATCATTTGCACACGCACCCCCACATAAA [CACACA_site8007] | 10.4 ± 0.26 |
| TTTTAAAGAAAATATTTTATCATTATTTTTTGTACT [CACACA_negctrl_site1648] | 7.41 ± 0.57 |
| ATAGTTACACAATGGTGTACAAGTCAATATATTTCT [XGTACX_site4614] | 7.95 ± 0.33 |
| ACTAATAATTTGTCGGTGCATAAAATTATTTTTATT [GTGCAC_site9840] | 10.8 ± 0.43 |
| TTTATTTTTATTTTTGTGCACGGGATTAAATAAAAG [GTGCAC_site9842] | 11.22 ± 0.092 |
| TTAAAAAAATATTGAAGTACACACATTATAAACTTT [XGTACX_site3548] | 7.89 ± 0.38 |
| ATATATTTATAATAGGTGCATATGTTTTATTTTTCC [GTGCAC_site9849] | 10.1 ± 0.5 |
| AAAAAAATTACGCAAGTGCATATAATTTAACAAAAA | 9.625 ± 0.007 |
| TTTGCGTAGAAATGTGTGCACTGATATTTATAATAA [GTGCAC_site9526] | 10.6 ± 0.035 |
| ATTTTAAAAAGGATAGTGCAAATGTTAAAATAGGAC | 10.6 ± 0.3 |
| AAATAAAATTATAATACATGCATACATACATATATA [TGCATGCA_site69] | 7.9 ± 0.54 |
| ATATTTTGTTTTATAGTGCACATGGGCATATATTAA [GTGCAC_site9435] | 11 ± 0.32 |
| TATATATATTTATGCACACAAAATATATTATAGAAT [CACACA_site3740] | 9.99 ± 0.4 |
| GAACAACAACAAAAAAAAAAAAAAAAAAAAAAAAAA [CACACA_negctrl_site199] | 8.12 ± 0.83 |
| GAGTGAAATATGCAAACACACACGAGAAAAATGTAT [CACACA_site3196] | 8.09 ± 0.85 |
| AATGGGTTACACATATGTACATAAAATATAAAAAAT [XGTACX_site3440] | 8.06 ± 0.73 |
| CTTAATAAGAATAAATGTACAAGGGATAAAAAATTT [XGTACX_site3213] | 8.02 ± 0.73 |
| AATATAATATAATGCACACATAAACAAAAAAAAAAT [CACACA_site1304] | 10.9 ± 0.96 |
| ATTAATAATCGAAAGGTGCACTTTGATTTGATAACA | 11.2 ± 0.3 |

| Sequence | gcPBM binding intensity (ln) |
| --- | --- |
| TTTTGTACAAAAATAATGCACACTATATCAAGTTTT [CACACA_site3595] | 11 ± 0.51 |
| GGAAAATTATCAATAGCATGCAAAATGTGAATATTA [TGCATGCA_site901] | 7.61 ± 0.7 |
| TTATGTTCATTATATGCACACATATATATAAATGTA [CACACA_site8947] | 9.11 ± 0.071 |
| ATATATTTTAGGAGAGTGCATTTAATATTATTTAAT [GTGCAC_site9444] | 10.7 ± 0.62 |
| TTTAATTAAATATGTATATATATTCATGTATGTATA [GTGCAC_negctrl_site14] | 7.68 ± 0.26 |
| ATATATATATATTTTACACACAATGGAGAAAAAAAT [CACACA_site644] | 9.01 ± 0.092 |
| AGACAATATCTTATTTGTACATATGTATTCCTCATA [XGTACX_site5757] | 7.88 ± 0.63 |
| TTTATACATACATTCGTGCACATACGTATAACATAT | 11.2 ± 0.19 |
| GGGATATTTTAAAGGGTGCATATTATTAAAATAATG | 10.7 ± 0.51 |
| TAACTTAATATTAATGCACACAATTTATATATATAT [CACACA_site3903] | 11.3 ± 0.38 |
| ATCTATATTATTTCTACACACATATCTATAATATGT [CACACA_site7561] | 7.85 ± 0.72 |
| ATTGCCATTGTTAATGCATGTAACAATTCAGCTCAT [TGCATGCA_site56] | 8 ± 0.83 |
| GTATTTCTTTAATATACACACACCAAAACAAAAAAA [CACACA_site579] | 8.13 ± 0.49 |
| TTATAAATAAAAAGAGTGCAATTATAAATATATATA | 10.1 ± 0.23 |
| AAATCGTGTACATTGACACACATAATTTTTTTTATA [CACACA_site2463] | 8.09 ± 0.38 |
| AATTATATAAGCCACGCATGTGTGCATAAAAATACA [TGCATGCA_site114] | 11.1 ± 0.34 |
| TGTAAATTATAACGTGCACACATATTTAAAATGAAA [CACACA_site8915] | 11.2 ± 0.15 |
| ATTGTCAAAACACGCACACACATATACATAATAACA [CACACA_site1742] | 8.2 ± 0.37 |
| GGAAACCCTCCCAAATGTACTTTTATAAAAAAATAC [XGTACX_site5502] | 8.2 ± 0.6 |
| ACTTATTGTGGTTTTGCATGTAGCATTTTTACATAC [TGCATGCA_site247] | 8.62 ± 0.91 |
| TTGTGTGAGCAAGTAGTGCATAATATAAATAAAAAA [GTGCAC_site9802] | 11.2 ± 0.54 |
| TATATTATTAATTAAGCACACATTATTTTTATAATA [CACACA_site3982] | 8.54 ± 0.3 |
| ATTTTAATAAAATATGTACACACATACACCCATATA [CACACA_site8326] | 8.15 ± 0.34 |
